Active and inactive are the calls of the source. How the calls were made is not given here.
Potency means the concentration at half of the fitted maximal effect.

This test concerns HIV-1 nucleocapsid protein NCp7 (binding to TG oligonucleotide). Description: HIV Nucleocapsid (AID 346).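 Further: potency is for inhibitors that block NC binding and lower polarization.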 Conditions: HIV-1 NC / fluorescein-TGTGTGTG probe, fluorescence polarization. The method, boiled down: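 HIV-1 NC (100 nM) binding to fluorescein-labelled ssDNA TG4xF (10 nM) in Hepes pH 7.5, 250mM NaCl, 1uM ZnCl2, TCEP and 2-mercaptoethanol; compounds pin-transferred, 1 hr room temperature, fluorescence polarization read on CCD imager.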
As for `O=C(Nc1cccc(F)c1)N1CCCC2(CCN(C(=O)c3cc(C(F)(F)F)cc(C(F)(F)F)c3)CC2)C1`, the Potency is > 20 µM (inactive).
For the compound `COc1ccccc1CN1CCC2(CC1)CCN(S(=O)(=O)c1ccccc1)CC2`, the Potency was > 20 µM (inactive).
For `CN(C)c1ncnc2ccc(-c3ccoc3)cc12`, the Potency was > 20 µM (inactive).
For `COc1ccccc1-c1cc(Nc2ccc(F)cc2)ncn1` the value was > 20 µM (inactive); for `CN1CCN(c2ncc3ncc(=O)n(CCc4ccccc4)c3n2)CC1`, > 20 µM (inactive).
The same measure for `Cc1noc(C)c1-c1ccc2ncnc(N(C)Cc3ccco3)c2c1`: > 20 µM (inactive); for `COCCn1c(=O)c(-c2cccc(C#N)c2)nc2cnc(Oc3cccc(Cl)c3)nc21`: > 20 µM (inactive); for `COc1ncc2nc(C)c(=O)n(CCc3ccccc3)c2n1`: > 20 µM (inactive).
`CC(C)NC(=O)N1CC[C@@]2(CCCN(C(=O)c3csnn3)C2)C1`: the Potency was > 20 µM (inactive).
Turning to `CN(C)c1ncc2ncc(=O)n(CCC#N)c2n1`, the Potency was > 20 µM (inactive).
On to `CN(C)c1ccc(-c2nccc(NCc3ccccc3)n2)cc1`, for which the Potency is > 20 µM (inactive).
For the compound `COCC(=O)N1CCC2(CC1)CN(c1cccc(-c3ccccc3)c1)C2`, the Potency was > 20 µM (inactive).
Consider `COCC(=O)N1CCC2(CCCN(Cc3cc(C(F)(F)F)cc(C(F)(F)F)c3)C2)CC1`, for which the Potency was > 20 µM (inactive).
The same measure for `CCNc1ncc2nc(C)c(=O)n(Cc3ccc(F)cc3)c2n1`: > 20 µM (inactive).
`CC(C)CN1CCCC2(CCN(C(=O)c3cnccn3)CC2)C1`: the Potency is > 20 µM (inactive).
The same measure for `Cn1c(=O)c(-c2ccccc2)nc2cnc(N3CCOCC3)nc21`: > 20 µM (inactive).
For `COc1ccc(-n2c(=O)c(-c3ccc(F)cc3)nc3cnc(N4CCNCC4)nc32)cc1` the value was > 20 µM (inactive); for `COc1ccc(-n2c(=O)c(C)nc3cnc(N4CCOCC4)nc32)cc1`, > 20 µM (inactive).
As for `COc1ccc(Oc2ncc3ncc(=O)n(C)c3n2)cc1`, the Potency was > 20 µM (inactive).
The same measure for `O=c1c(-c2cccc(F)c2)nc2cncnc2n1Cc1ccccc1Cl`: > 20 µM (inactive); for `COCCn1c(=O)c(-c2ccccc2)nc2cnc(OC)nc21`: > 20 µM (inactive); for `Cn1c(=O)c(-c2ccc(Cl)cc2)nc2cnc(N3CCNCC3)nc21`: > 20 µM (inactive).
For `CCNc1ncc2nc(-c3cn(C)c4ccccc34)c(=O)n(Cc3cccc(OC)c3)c2n1` the value was > 20 µM (inactive).
In the case of `O=C(c1ccncc1)N1CCC2(CC1)CN(c1ccccc1)C2`, the Potency is > 20 µM (inactive).
As for `Cc1cnc(CNc2cc(-c3c(C)noc3C)ncn2)cn1`, the Potency is > 20 µM (inactive).
The same measure for `O=c1c(CCc2ccccc2)nc2cnc(N3CCOCC3)nc2n1Cc1cccs1`: > 20 µM (inactive); for `COc1ccc(-c2nc3cnc(OC)nc3n(Cc3cccs3)c2=O)cc1`: > 20 µM (inactive); for `CCNc1ncc2nc(-c3cc(F)cc(F)c3)c(=O)n(C3CC3)c2n1`: > 20 µM (inactive).
For `O=C(c1csnn1)N1CCC2(CC1)CN(Cc1cc(C(F)(F)F)cc(C(F)(F)F)c1)C2` the value was > 20 µM (inactive); for `CN(C)c1ncnc2ccc(-c3cccnc3)cc12`, > 20 µM (inactive).
As to `Cn1c(=O)c(-c2ccccc2)nc2cnc(Nc3ccccc3)nc21`, the Potency is > 4 µM (inactive).
`Cc1ccccc1-c1nc(N(C)Cc2ccco2)c2ccccc2n1`: the Potency was > 20 µM (inactive).
For `COCCn1c(=O)c(-c2cc(F)cc(F)c2)nc2cnc(Oc3ccccc3)nc21` the value was > 20 µM (inactive).
Regarding `N#Cc1cccc(NC(=O)N2CC[C@@]3(CCCNC3)C2)c1`, the Potency is > 20 µM (inactive).
The same measure for `O=C(c1cc(C(F)(F)F)cc(C(F)(F)F)c1)N1CCC[C@@]2(CCN(c3ncccn3)C2)C1`: > 20 µM (inactive); for `COCCn1c(=O)c(-c2cccs2)nc2cnc(N3CCOCC3)nc21`: > 20 µM (inactive); for `COc1cccc(-c2nccc(NCc3ccccc3OC)n2)c1`: > 20 µM (inactive).
The same measure for `COC(=O)N1CCC2(CCN(Cc3ccccc3)CC2)CC1`: > 20 µM (inactive); for `COC(=O)N1CCC2(CC1)CCN(c1ccccc1)CC2`: > 20 µM (inactive); for `Cc1ccccc1-c1ccc2ncnc(NCc3cccnc3)c2c1`: > 20 µM (inactive).
